# Source: PubChem BioAssay
# The source made the active and inactive calls.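 How the source made its calls, unless noted: active means inhibition at or above 50% at 10 µM; inactive means inhibition below 50%.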
# What was measured:
# [1] = inhibitors of TNFa-induced NFkB p65 translocation, primary screen, imaging, HUVEC, MLSMR starter and 10KST1 sets (AID 438;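 active means inhibition above 20% together with a positive visual image hit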;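 further: compound added about 3h40 before a 20 min TNFalpha stimulation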;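 on inhibition: signal is the nuclear over cytoplasmic p65 intensity ratio per well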); settings: HUVEC TNFa-induced p65 nuclear translocation; cell count: measured here: nuclei count (cytotoxicity indicator), at 2.08 µM; inhibition: at 2 µM, stronger effect = higher value, 0% TNFa-plus-vehicle, 100% no-TNFa wells
# [2] = reduction of polyQ htt aggregates in cells – imaging, exon1htt(103Q)mCFP cells, high-content imaging, primary screen (AID 483;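 active means visual image review flags a hit and inhibition of aggregation exceeds 20%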;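 further: compound exposure lasted 3 days before fixation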;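 on nuclei count: percent of the per-plate median nuclei count of sample wells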); settings: exon1htt(103Q)mCFP cell line, aggregate imaging, at 2 µM; inhibition of aggregation: stronger effect = higher value; nuclei count: measured here: cell count, toxicity
# [3] = endothelial E-selectin expression blockers – imaging, HUVEC, immunofluorescence, MLSMR starter and 10KST1 sets, primary screen (AID 487;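 active means visually confirmed hit in the image check and inhibition above 20%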;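 on inhibition: signal is fraction of cell area covered by stained E-selectin grains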;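 on nuclei count: 100% = median nuclei count of all wells on the same plate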); settings: HUVEC TNFalpha-induced E-selectin immunofluorescence imaging, at 2 µM; inhibition: stronger effect = higher value; nuclei count: measured here: cell number, toxicity
# [4] = biological target: Voltage-gated potassium channel subunit beta-2 (Rattus norvegicus) (UniProt P62483); assay: inhibitors of rat Kvbeta2 reductase activity – biochemical, NADPH fluorescence, primary screen (AID 622;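 active means fluorescence slope higher than the sample average by over 3 SD, cut at about -0.22 in these data, passing the limit was not always enough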;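 further: slope of raw intensity against log time taken from 70 to 1610 s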); settings: recombinant KvBeta, 4-cyanobenzaldehyde reduction, at 10 µM, stronger effect = higher value
# Chain of Voltage-gated potassium channel subunit beta-2 (Rattus norvegicus) (P62483 whole entry, looked up): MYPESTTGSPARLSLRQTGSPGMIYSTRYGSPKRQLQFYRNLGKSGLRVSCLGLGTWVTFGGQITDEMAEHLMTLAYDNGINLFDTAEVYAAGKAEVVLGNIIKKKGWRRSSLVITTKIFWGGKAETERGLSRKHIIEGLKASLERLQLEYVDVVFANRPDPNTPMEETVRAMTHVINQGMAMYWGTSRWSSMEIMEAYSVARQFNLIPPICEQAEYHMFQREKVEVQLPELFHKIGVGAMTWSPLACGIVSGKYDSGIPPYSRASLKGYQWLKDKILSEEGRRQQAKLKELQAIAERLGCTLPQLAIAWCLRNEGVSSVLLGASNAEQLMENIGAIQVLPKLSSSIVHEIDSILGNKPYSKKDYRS
# [5] = biological target: Voltage-gated potassium channel subunit beta-2 (Rattus norvegicus) (UniProt P62483); assay: enhancers of rat Kvbeta2 NADPH turnover – biochemical, NADPH fluorescence, primary screen (AID 623;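 active means NADPH fluorescence slope more negative than the mean of all samples by about 3 SD, 99.7% confidence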;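 further: fluorescence intensity change per second fitted from 20 to 320 s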); settings: Recombinant KvBeta, NADPH fluorescence decrease slope, 10 min; at 10 µM; stronger effect = lower value
# [6] = biological target: Alpha-2C adrenergic receptor (Homo sapiens) (UniProt P18825); assay: compounds altering alpha2C-coupled GIRK flux – cell-based, HEK293 alpha2C/GIRK1/2, thallium flux, primary screen (AID 624;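 active means fluorescence slope after compound addition differing from the mean of all screened samples at 99.7% confidence, in either direction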;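 further: slope of fluorescence ratio to pre-addition baseline per second over 15 to 24 s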); settings: thallium flux BTC fluorescence, at 10 µM, actives lie on both sides
# Chain of Alpha-2C adrenergic receptor (Homo sapiens) (P18825 whole entry, looked up): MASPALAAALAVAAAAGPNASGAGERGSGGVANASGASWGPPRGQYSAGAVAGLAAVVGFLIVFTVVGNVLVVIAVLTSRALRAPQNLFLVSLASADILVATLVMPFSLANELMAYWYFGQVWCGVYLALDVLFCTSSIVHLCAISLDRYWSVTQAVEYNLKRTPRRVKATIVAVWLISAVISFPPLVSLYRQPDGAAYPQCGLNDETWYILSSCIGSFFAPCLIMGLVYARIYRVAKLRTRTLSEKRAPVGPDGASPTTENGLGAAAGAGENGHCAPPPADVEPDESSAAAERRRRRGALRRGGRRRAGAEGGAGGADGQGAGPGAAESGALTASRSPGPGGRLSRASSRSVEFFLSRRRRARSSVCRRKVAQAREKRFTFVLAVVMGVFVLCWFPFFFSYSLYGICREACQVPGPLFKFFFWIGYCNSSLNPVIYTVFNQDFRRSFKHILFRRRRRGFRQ
# [7] = blockers of RIG-like receptor reporter activation – cell-based, Sendai virus stimulus, luciferase, 10K MLSCN set, TLR/RLR signaling modifier project, primary screen (AID 602276); settings: HEK293 RL24 IRF3 luciferase reporter, at 10 µM, stronger effect = higher value;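 further: firefly luciferase from ISG56 promoter only with Renilla not read in this screen; 0% = Sendai virus plus DMSO and 100% = medium plus DMSO without virus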
# [8] = TLR3 IRF3 reporter activation blockers – cell-based, poly I:C stimulus, luciferase, 10K MLSCN set, primary screen (AID 602277;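 active means inhibition of the reporter signal at or above 50%; inactive means inhibition below 50%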); settings: HEK293-TLR3 RL24 IRF3 luciferase reporter, at 10 µM, stronger effect = higher value
SMILES,cell count [1],inhibition [1],inhibition of aggregation [2],nuclei count [2] [%],inhibition [3],nuclei count [3] [%],fluorescence slope [4],NADPH fluorescence slope [5],slope [6],inhibition [7],inhibition [8]
COc1ccc(-c2nc(SC)n(S(=O)(=O)c3ccccc3)n2)cc1,683,-1.9% (inactive),7.6% (inactive),99.4,-122% (inactive),109,-0.476 (inactive),9.5e-05 (inactive),0.00851 (inactive),-26% (inactive),-119% (inactive)
CS(=O)(=O)Nc1ccccc1C(=O)O,363,-2.1% (inactive),-4.3% (inactive),113,-81.2% (inactive),121,-0.411 (inactive),-2.7e-05 (inactive),0.00253 (inactive),11.5% (inactive),33% (inactive)
Cc1cc(NCCN2CCOCC2)n2nc(C)c(-c3ccccc3)c2n1,685,-8.9% (inactive),-34.5% (inactive),118,-43.4% (inactive),110,-0.573 (inactive),-2.5e-05 (inactive),0.00587 (inactive),4.53% (inactive),3.88% (inactive)
COc1ccc(-c2nc(C)c(C(C)=O)n2O)cc1OC,385,2.7% (inactive),3.6% (inactive),102,-127% (inactive),106,-0.355 (inactive),-2.6e-05 (inactive),0.00569 (inactive),-2.76% (inactive),10.1% (inactive)
COc1cc(N=c2ssnc2Cl)cc(OC)c1,148,-7.4% (inactive),0.8% (inactive),74.7,4.2% (inactive),82.2,-0.557 (inactive),-8.9e-05 (inactive),0.0056 (inactive),-6.83% (inactive),8.97% (inactive)
Cn1c(=O)oc2cc(S(=O)(=O)N3CCCC(C(=O)NCC4COc5ccccc5O4)C3)ccc21 (stereo not drawn),751,-1.9% (inactive),-6.6% (inactive),105,-40.9% (inactive),124,-0.575 (inactive),1.7e-05 (inactive),0.00726 (inactive),-12.4% (inactive),-5.33% (inactive)
Cc1cc(S(=O)(=O)N(Cc2ccccc2)Cc2ccc(N(C)C)cc2)ccc1-n1cnnn1,793,3.3% (inactive),-7.8% (inactive),94.8,-58.8% (inactive),130,-0.293 (inactive),-5.5e-05 (inactive),0.00447 (inactive),15.7% (inactive),36.4% (inactive)
Nn1cc(-c2ccccc2)nc1SCC(=O)N1CCN(S(=O)(=O)c2ccccc2)CC1,341,-17.9% (inactive),13.8% (inactive),102,-23.8% (inactive),106,-0.421 (inactive),4.3e-05 (inactive),0.00477 (inactive),8.62% (inactive),12.7% (inactive)
Cn1cc(Cl)c(C(=O)N(Cc2ccccc2)c2ccccn2)n1,623,8.3% (inactive),-6.5% (inactive),102,-5.2% (inactive),117,-0.584 (inactive),-3.1e-06 (inactive),0.00695 (inactive),-18.3% (inactive),0.52% (inactive)
CC(C)CCN(C)C1CCN(S(=O)(=O)c2ccc(F)cc2)CC1,638,0.8% (inactive),-2.4% (inactive),82.9,-35.4% (inactive),121,-0.543 (inactive),1.3e-05 (inactive),0.00577 (inactive),10.6% (inactive),40.9% (inactive)
COc1ccc(C)cc1C(=O)CCC(=O)Nc1ccccc1N1CCOCC1,382,8.3% (inactive),3.1% (inactive),103,-18.1% (inactive),113,-0.605 (inactive),-5.1e-05 (inactive),0.00373 (inactive),18.5% (inactive),18.2% (inactive)
O=C(NC1CCCCC1)c1nc2c(nnn2Cc2ccccc2Cl)c(=O)[nH]1,584,8.8% (inactive),17.1% (inactive),85.3,7.2% (inactive),105,-0.525 (inactive),-2.9e-05 (inactive),0.0047 (inactive),3.13% (inactive),6.18% (inactive)
Cc1cc(NC(=O)CSc2nnc(COc3cccc(C)c3C)n2Cc2ccco2)no1,363,-8.7% (inactive),7.4% (inactive),93,-60.4% (inactive),101,-0.6 (inactive),-6.6e-06 (inactive),0.00725 (inactive),4.7% (inactive),11.9% (inactive)
CCn1cc(C(=O)NCCC2=CCCCC2)c(=O)c2cc(S(=O)(=O)N(C)C)ccc21,458,-6.1% (inactive),38.5% (active),79,-45.7% (inactive),93.2,-0.563 (inactive),-4.1e-05 (inactive),0.00705 (inactive),3.13% (inactive),17.6% (inactive)
Cc1ccc(C)n1-n1c(C)nc2sc(-c3ccccc3)cc2c1=O,419,-0.6% (inactive),-8.2% (inactive),85.3,-143% (inactive),109,-0.363 (inactive),3.8e-06 (inactive),0.00611 (inactive),-68% (inactive),-272% (inactive)
Cc1cc(C)c(C(=O)Nc2ccc(S(=O)(=O)Nc3onc(C)c3C)cc2)c(C)c1,680,0.3% (inactive),-6.2% (inactive),113,-36.9% (inactive),114,-0.493 (inactive),-2.1e-05 (inactive),0.00709 (inactive),18.6% (inactive),22.1% (inactive)
Cc1ccccc1OCc1nnc(SCC(=O)NCc2ccccc2)n1C,409,3.9% (inactive),-6.5% (inactive),106,-22.7% (inactive),120,-0.521 (inactive),5.8e-06 (inactive),0.00575 (inactive),12% (inactive),23.6% (inactive)
COc1ccccc1CC(NC(C)=O)C(=O)NC1CCN(c2nnnn2-c2ccccc2)CC1 (stereo not drawn),761,-5.5% (inactive),-29.5% (inactive),63.6,-19.7% (inactive),117,-0.624 (inactive),1.1e-06 (inactive),0.00623 (inactive),-1.4% (inactive),16.9% (inactive)
Cc1ccc(S(=O)(=O)N2CCCC(c3nnc4n3-c3ccccc3SC4)C2)cc1 (stereo not drawn),431,3.4% (inactive),4.2% (inactive),95.7,-34% (inactive),103,-0.67 (inactive),-3.6e-05 (inactive),0.00342 (inactive),16.2% (inactive),19.1% (inactive)
CNC(=O)CSc1nnc(-c2cccc(S(=O)(=O)N3CCOCC3)c2)n1-c1ccc(F)cc1,474,7.2% (inactive),13.2% (inactive),104,-18.5% (inactive),106,-0.376 (inactive),-6.4e-05 (inactive),0.00569 (inactive),6.45% (inactive),26% (inactive)
Cc1ccc(S(=O)(=O)N2CCN(C(=O)CSC3CCCC3)CC2)c(C)c1,318,3.7% (inactive),-0.7% (inactive),93.6,-425% (inactive),110,-0.482 (inactive),4.3e-06 (inactive),0.00451 (inactive),17.2% (inactive),14.9% (inactive)
O=c1[nH]c2cc3c(cc2cc1C(c1nnnn1Cc1ccccc1)N1CCCc2ccccc21)OCO3 (stereo not drawn),552,-7.7% (inactive),16.5% (inactive),100,20.7% (inactive),108,-0.621 (inactive),1.7e-05 (inactive),0.0031 (inactive),10.6% (inactive),15.5% (inactive)
Cc1nc2oc3c(NCc4ccccn4)ncnc3c2c2c1COC(C)(C)C2,366,-2.9% (inactive),2.7% (inactive),78.1,-75.4% (inactive),117,-0.431 (inactive),-4.2e-06 (inactive),0.00661 (inactive),9.92% (inactive),12.7% (inactive)
Cc1ccccc1-c1nc(CN2CCC(C(=O)N3CCC(C(N)=O)CC3)CC2)c(C)o1,576,6.1% (inactive),1.2% (inactive),87.6,7.6% (inactive),87.8,-0.548 (inactive),-3.8e-05 (inactive),0.00557 (inactive),7.94% (inactive),40.4% (inactive)
COCCCNC(=O)CSc1nc2ccc(N3CCOCC3)cc2c(=O)n1CCc1ccccc1,369,-1.6% (inactive),-0.2% (inactive),104,17% (inactive),113,-0.558 (inactive),1.6e-05 (inactive),0.00582 (inactive),-0.853% (inactive),-8.93% (inactive)
CCCOC(=O)C1[C@H]2C(=O)N(CCCOC)C[C@]23C=C[C@H]1O3 (stereo partly drawn),706,-12.9% (inactive),-14.9% (inactive),112,-21.6% (inactive),118,-0.605 (inactive),3.2e-05 (inactive),0.00864 (inactive),11.7% (inactive),15.6% (inactive)
COc1cc(Nc2cc(C)nc3ncnn23)cc(OC)c1OC,649,-6.3% (inactive),-4.4% (inactive),109,-23.8% (inactive),112,-0.56 (inactive),1.9e-05 (inactive),0.0068 (inactive),1.55% (inactive),31.7% (inactive)
Cc1cc(C)n2nc(SCc3nc4ccccc4[nH]3)nc2n1,789,-6.3% (inactive),-29.8% (inactive),103,-21.3% (inactive),117,-0.568 (inactive),8.8e-06 (inactive),0.00609 (inactive),-26.2% (inactive),-34.6% (inactive)
